Assay in all cases: universal protein binding microarray (PBM); transcription factors of Arabidopsis thaliana; high values mean tight binding
The target in one assay is T1, GST-ANAC055(1-171) (Arabidopsis thaliana, UniProt Q9LDY8 1-171).
T1 sequence: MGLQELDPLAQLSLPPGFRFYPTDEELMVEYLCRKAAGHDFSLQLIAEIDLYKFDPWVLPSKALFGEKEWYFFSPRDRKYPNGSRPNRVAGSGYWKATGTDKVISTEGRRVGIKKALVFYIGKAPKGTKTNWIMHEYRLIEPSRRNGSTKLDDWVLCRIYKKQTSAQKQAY
To be noted: protein: recombinant; tags: GST; chain copies: 2; dsDNA, one strand shown. The method in brief:
(§1)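 For zinc-finger proteins, zinc acetate was added while GST-tagged NAC-domain, full-length or DNA-binding-domain proteins were induced in cells. Purification used glutathione–Sepharose 4B, and quantification used A280 or anti-GST western blot. Custom all-10-mer Agilent 4 × 180K arrays, made double-stranded by primer extension, each received a protein at 200 to 500 nM final in duplicate. Scoring covered gapped and ungapped 8-mers, with binding given as the normalised enrichment score (E-score).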

A further assay concerns the target T2, GST-ATAF1 NAC domain (Arabidopsis thaliana, UniProt Q39013 7-158).
T2 sequence: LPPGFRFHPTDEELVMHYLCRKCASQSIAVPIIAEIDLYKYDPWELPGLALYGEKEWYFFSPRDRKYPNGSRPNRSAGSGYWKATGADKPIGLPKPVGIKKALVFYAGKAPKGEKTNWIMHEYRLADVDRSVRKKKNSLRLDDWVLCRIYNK
To be noted: protein: recombinant; tags: GST; chain copies: 2; dsDNA, one strand shown. The method in brief: as §1

For assay [1], the target named is T3, GST-ANAC092(1-285) full length (Arabidopsis thaliana, UniProt Q9FKA0 1-285).
T3 sequence: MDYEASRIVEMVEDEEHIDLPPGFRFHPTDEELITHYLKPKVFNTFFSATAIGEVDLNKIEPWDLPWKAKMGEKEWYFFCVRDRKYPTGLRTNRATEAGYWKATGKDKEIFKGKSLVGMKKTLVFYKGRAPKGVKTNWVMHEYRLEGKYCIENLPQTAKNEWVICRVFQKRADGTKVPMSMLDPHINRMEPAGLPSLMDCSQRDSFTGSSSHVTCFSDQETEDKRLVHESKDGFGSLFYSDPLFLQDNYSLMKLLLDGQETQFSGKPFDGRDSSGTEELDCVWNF
To be noted: protein: recombinant; tags: GST; chain copies: 2; dsDNA, one strand shown. The method in brief: as §1

Another assay addresses T4, GST-NAP(1-166) (Arabidopsis thaliana, UniProt O49255 1-166).
T4 sequence: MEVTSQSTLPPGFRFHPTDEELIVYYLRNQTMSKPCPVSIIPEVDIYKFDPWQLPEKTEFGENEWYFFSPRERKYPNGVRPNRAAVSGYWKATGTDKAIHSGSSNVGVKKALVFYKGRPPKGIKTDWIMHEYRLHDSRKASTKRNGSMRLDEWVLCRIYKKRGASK
To be noted: protein: recombinant; tags: GST; chain copies: 2; dsDNA, one strand shown. In a few lines:
as §1

Another assay deals with T5, GST-VND3 NAC domain (Arabidopsis thaliana, UniProt Q9FH59 12-162).
T5 sequence: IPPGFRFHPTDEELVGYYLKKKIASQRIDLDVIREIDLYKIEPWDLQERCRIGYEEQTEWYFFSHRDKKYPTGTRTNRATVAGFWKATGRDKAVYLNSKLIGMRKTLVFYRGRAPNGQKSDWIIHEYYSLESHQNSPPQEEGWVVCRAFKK
To be noted: protein: recombinant; tags: GST; chain copies: 2; dsDNA, one strand shown. In a few lines: as §1

Another assay addresses T6, GST-VND7 NAC domain (Arabidopsis thaliana, UniProt Q9C8W9 9-158).
T6 sequence: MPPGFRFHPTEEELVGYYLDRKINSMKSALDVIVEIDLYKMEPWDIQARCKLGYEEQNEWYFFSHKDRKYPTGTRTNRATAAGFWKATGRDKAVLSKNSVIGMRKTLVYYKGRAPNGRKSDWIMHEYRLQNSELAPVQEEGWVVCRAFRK
As to conditions: protein: recombinant; tags: GST; chain copies: 2; dsDNA, one strand shown. The method in brief: as §1

The next assay has as its target GST-WRKY1(266-371) (Arabidopsis thaliana, UniProt Q9SI37 266-371). As to conditions: protein: recombinant; tags: GST; dsDNA, one strand shown. In a few lines: as §1
Another assay concerns the target T7, GST-ANAC092(1-176) (Arabidopsis thaliana, UniProt Q9FKA0 1-176).
T7 sequence: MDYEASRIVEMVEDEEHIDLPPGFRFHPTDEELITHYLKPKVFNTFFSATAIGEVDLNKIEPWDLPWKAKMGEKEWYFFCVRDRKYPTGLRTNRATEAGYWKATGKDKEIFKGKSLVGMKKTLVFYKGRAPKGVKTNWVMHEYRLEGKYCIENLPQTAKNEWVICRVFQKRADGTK
As to conditions: protein: recombinant; tags: GST; chain copies: 2; dsDNA, one strand shown. The method in brief:
as §1

Another assay deals with T8, GST-ANAC019 NAC domain (Arabidopsis thaliana, UniProt Q9C932 14-162).
T8 sequence: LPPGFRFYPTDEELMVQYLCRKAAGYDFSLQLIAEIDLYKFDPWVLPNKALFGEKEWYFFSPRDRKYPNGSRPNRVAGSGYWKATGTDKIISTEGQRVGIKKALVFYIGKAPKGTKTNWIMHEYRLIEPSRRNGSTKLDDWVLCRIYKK
To be noted: protein: recombinant; tags: GST; chain copies: 2; dsDNA, one strand shown. The method in brief: as §1

Another assay has as its target T9, GST-NST2(1-184) (Arabidopsis thaliana, UniProt Q9M274 1-184).
T9 sequence: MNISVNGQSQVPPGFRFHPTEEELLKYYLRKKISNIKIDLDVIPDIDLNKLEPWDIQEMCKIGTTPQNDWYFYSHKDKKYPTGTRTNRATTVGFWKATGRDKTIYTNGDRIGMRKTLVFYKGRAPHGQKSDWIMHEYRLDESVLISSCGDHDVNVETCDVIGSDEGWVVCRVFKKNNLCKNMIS
As to conditions: protein: recombinant; tags: GST; chain copies: 2; dsDNA, one strand shown. The method in brief:
as §1

Another assay deals with GST-NTL6(1-168) (Arabidopsis thaliana, UniProt Q9SCK6 1-168). As to conditions: protein: recombinant; tags: GST; chain copies: 2; dsDNA, one strand shown. The method in brief: as §1
The target in a further assay is T10, GST-NTL8 NAC domain (Arabidopsis thaliana, UniProt Q9XIN7 14-156).
T10 sequence: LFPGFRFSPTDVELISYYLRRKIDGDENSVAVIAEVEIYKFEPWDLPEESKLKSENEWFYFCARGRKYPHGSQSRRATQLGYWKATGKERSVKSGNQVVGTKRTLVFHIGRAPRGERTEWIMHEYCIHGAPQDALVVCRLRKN
To be noted: protein: recombinant; tags: GST; chain copies: 2; dsDNA, one strand shown. The method in brief:
as §1

Binding signal data for 13 sequences are collected here from paper PMC4081100, “A DNA-binding-site landscape and regulatory network analysis for NAC transcription factors in Arabidopsis thaliana”.

GST-NTL6(1-168), sequence (Q9SCK6 1-168): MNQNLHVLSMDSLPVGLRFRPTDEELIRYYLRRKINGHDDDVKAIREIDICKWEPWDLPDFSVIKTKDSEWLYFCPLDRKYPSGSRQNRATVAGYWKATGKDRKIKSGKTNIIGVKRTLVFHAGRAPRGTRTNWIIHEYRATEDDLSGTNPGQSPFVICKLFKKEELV
GST-WRKY1(266-371), sequence (Q9SI37 266-371): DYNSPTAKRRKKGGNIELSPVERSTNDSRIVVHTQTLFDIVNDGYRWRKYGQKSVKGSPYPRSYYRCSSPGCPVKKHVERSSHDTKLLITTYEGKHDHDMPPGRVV

For GTTGACAA, the binding signal came to 0.127 E-score with GST-ANAC055(1-171); 0.195 E-score with GST-ATAF1 NAC domain; 0.055 E-score in [1]; 0.116 E-score with GST-NAP(1-166); 0.0521 E-score in the assay with GST-VND3 NAC domain; 0.0726 E-score in the assay with GST-VND7 NAC domain. Further, the binding signal with GST-WRKY1(266-371) is 0.446 E-score.

On to ACACGGTA, for which the binding signal is 0.437 E-score with GST-ANAC092(1-176); 0.286 E-score with GST-ANAC019 NAC domain; 0.265 E-score in the assay with GST-ANAC055(1-171); 0.21 E-score in the assay with GST-ATAF1 NAC domain; 0.443 E-score in assay [1]; 0.234 E-score in the assay with GST-NAP(1-166). The binding signal in the assay with GST-NST2(1-184) worked out at 0.202 E-score; in the assay with GST-VND3 NAC domain, 0.227 E-score; with GST-VND7 NAC domain, 0.123 E-score.

For the sequence GCACGGTA, the binding signal is 0.375 E-score with GST-ANAC092(1-176); 0.2 E-score with GST-ANAC019 NAC domain; 0.189 E-score with GST-ANAC055(1-171); 0.134 E-score in the assay with GST-ATAF1 NAC domain; 0.408 E-score in assay [1]; 0.102 E-score with GST-NAP(1-166). For the same sequence, the binding signal with GST-VND3 NAC domain was 0.124 E-score; with GST-VND7 NAC domain it was 0.122 E-score.

For GGATTGAC, the binding signal with GST-ANAC092(1-176) stood at 0.0627 E-score; with GST-NTL6(1-168), 0.0579 E-score; with GST-ANAC019 NAC domain, 0.102 E-score; with GST-ANAC055(1-171), 0.0598 E-score; in the assay with GST-NAP(1-166) it was 0.0556 E-score; with GST-NST2(1-184), 0.12 E-score. The binding signal amounted to 0.094 E-score with GST-VND3 NAC domain and 0.459 E-score in the assay with GST-WRKY1(266-371).

As to GTGGTCAA, the binding signal came out at 0.0557 E-score with GST-ANAC092(1-176); 0.113 E-score with GST-ANAC055(1-171); 0.135 E-score in the assay with GST-ATAF1 NAC domain; 0.0872 E-score in the assay with GST-VND3 NAC domain; 0.489 E-score with GST-WRKY1(266-371).

With AGTCAATC, the binding signal was 0.0925 E-score with GST-ANAC092(1-176); 0.0768 E-score with GST-NTL6(1-168); 0.0741 E-score in the assay with GST-ANAC019 NAC domain; 0.0533 E-score in the assay with GST-ATAF1 NAC domain; 0.0868 E-score in [1]; 0.0978 E-score with GST-NAP(1-166). Also, the binding signal amounted to 0.0674 E-score in the assay with GST-NST2(1-184), 0.122 E-score with GST-NTL8 NAC domain, 0.0908 E-score with GST-VND3 NAC domain and 0.468 E-score with GST-WRKY1(266-371).

For the sequence CAAGACCA, the binding signal was 0.106 E-score in the assay with GST-ANAC092(1-176); 0.0845 E-score with GST-NTL6(1-168); 0.092 E-score with GST-ANAC055(1-171); 0.0751 E-score in the assay with GST-ATAF1 NAC domain; 0.0893 E-score with GST-NST2(1-184); 0.0681 E-score with GST-VND3 NAC domain. Moreover, the binding signal in the assay with GST-WRKY1(266-371) was 0.408 E-score.

For the sequence AATGTCAA, the binding signal is 0.155 E-score in the assay with GST-ANAC055(1-171); 0.19 E-score in the assay with GST-ATAF1 NAC domain; 0.13 E-score in the assay with GST-NAP(1-166); 0.0715 E-score in the assay with GST-NST2(1-184); 0.104 E-score with GST-VND3 NAC domain; 0.0638 E-score with GST-VND7 NAC domain. For the same sequence, the binding signal with GST-WRKY1(266-371) is 0.404 E-score.

Take AGTCAACT: the binding signal in the assay with GST-ANAC019 NAC domain amounted to 0.183 E-score; with GST-ATAF1 NAC domain, 0.0655 E-score; with GST-VND3 NAC domain, 0.0667 E-score; with GST-VND7 NAC domain, 0.0783 E-score; with GST-WRKY1(266-371) it was 0.486 E-score.

TCTGGTCA: the figures for the binding signal in the assay with GST-VND3 NAC domain and with GST-WRKY1(266-371) were 0.059 E-score and 0.455 E-score, respectively.

Turning to CTTGACTC, the binding signal in the assay with GST-ANAC092(1-176) stood at 0.0601 E-score; with GST-ATAF1 NAC domain it was 0.0754 E-score; with GST-VND3 NAC domain, 0.0677 E-score; with GST-WRKY1(266-371), 0.466 E-score.

On to ATTGACTG, for which the binding signal with GST-NTL6(1-168) came to 0.071 E-score; with GST-ATAF1 NAC domain, 0.0846 E-score; with GST-NST2(1-184), 0.0623 E-score; with GST-NTL8 NAC domain, 0.0613 E-score; in the assay with GST-VND7 NAC domain, 0.05 E-score; with GST-WRKY1(266-371), 0.465 E-score.

For the sequence TAGTCAAA, the binding signal in the assay with GST-ANAC055(1-171) was 0.136 E-score; with GST-ATAF1 NAC domain, 0.272 E-score; in the assay with GST-VND3 NAC domain, 0.105 E-score; with GST-WRKY1(266-371) it was 0.477 E-score.
